Data on 6 compounds can be found in PubChem BioAssay.

Several values for one entry are separate records, joined by “and”; a condition that tells them apart may be missing. Equal values may be shown once. Records with an inconclusive call do not appear. For some of these results: Potency and affinity values are given separately. Activity calls are given as the source filed them.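 The calls were made as follows, unless noted: active = compounds killing one labelled cell type while sparing the other, by normalised counts and ratio limits, not self-fluorescent; inactive = the rest.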

Test [1] is described as follows: differential killing of epithelial or mesenchymal cells, primary screen, imaging, PC-3E GFP, TEM4-18 mCherry, co-culture (AID 1345086).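 As to all read-outs here: cells exposed to compound for 72 h before imaging.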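 As to red/green cell ratio (normalised): normalised mesenchymal count divided by normalised epithelial count so high means epithelial killing.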 The following applies: imaging cell counts, at 1 µM; for red/green cell ratio (normalised): actives lie on both sides, counts scaled to control wells, 1 = unselective.
The nature of test [2]: polyglutamine-triggered caspase-3 activation inhibitors, cell-based (AID 1583). Conditions: polyglutamine-induced caspase-3 activation, cell assay; stronger effect = higher value;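 tested at 10 µM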.
Test [3] is described as follows: suppressors of polyQ aggregation in yeast, 75Q-TubU reporter (AID 1593). The following applies: Yeast 75Q polyglutamine aggregation reporter.
A short description of test [4]: rescue of polyQ-huntingtin neuronal dysfunction in worms, whole organism, C. elegans mechanosensory neurons, N-terminal huntingtin (AID 1599). The following applies: touch response, stronger effect = higher value.
Test [5] is described as follows: inhibitors of mitochondrial cytochrome c release, biochemical, purified mitochondria (AID 1603).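 Also: mouse liver mitochondria challenged with calcium chloride; signal normalized to the plate average as 100%.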 The following applies: stronger effect = lower value.
A short description of test [6]: inhibitors of polyQ protein aggregation (AID 1604). The following applies: polyglutamine-induced protein aggregation inhibition assay; stronger effect = higher value; tested at 2.5 µM.
Test [7] can be described thus: enhancers of glutamate uptake in motor neurons, MN-1 cell line (AID 1612).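 Also: tested at 1 µM final; 0% = mean of DMSO vehicle wells on each plate; positive means more glutamate uptake than control and negative means less.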 The following applies: MN-1 motor neuron cells, stronger effect = higher value.
Test [8] can be described thus: suppressors of polyglutamine aggregation in yeast, 75Q-TubH (AID 1616). Conditions: S. cerevisiae 75Q-TubH polyglutamine aggregation suppression; stronger effect = higher value.
A short description of test [9]: circadian clock period modulators, cell-based, LOPAC library, luminescence reporter (AID 2774; call rule not given here;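 also: values are relative to mean of DMSO wells on each plate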). Conditions: circadian reporter cells, at 7 µM, actives lie on both sides.
A short description of test [10]: liver-stage malaria parasite growth inhibition, primary screen, cell-based, HepG2, luciferase luminescence, HepG2 viability (AID 624349; in the data active = parasite load remaining mostly below about 12%, no sharp cut-off; inactive = mostly above about 10%;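 also: 100% = mean of DMSO negative control wells on the same plate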). Conditions: P. berghei liver stage in HepG2, luciferase luminescence, concentration not given here; parasite load remaining: stronger effect = lower value; viability: measured here: HepG2 viability without parasites.
In test [11] the test system is Hepatitis C virus NS3 helicase. The test can be described thus: HCV NS3 helicase inhibitors, primary screen, biochemical, fluorescence polarization, LOPAC1280 library (AID 687035; in the data active = inhibition above about 37%). Conditions: Purified HCV NS3 helicase, Cy5-dT15 ssDNA binding fluorescence polarization; stronger effect = higher value; concentration not given here. For orientation: In fluorescence polarisation assays a small probe gives low polarisation when free and higher when bound to something large.

Test [12] is described as follows: Cy5 fluorescence quenching or enhancement artefacts, artefact control for HCV NS3 helicase inhibitor project, biochemical, LOPAC1280 (AID 687037; call rule not given here). The following applies: Cy5-DNA-NS3h complex fluorescence interference counterscreen. (A counterscreen serves to expose hits that act by an unwanted route or on another target.)
In test [13] the test system is Aerobactin synthetase IucA (Klebsiella pneumoniae). The test can be described thus: IucA aerobactin synthetase inhibitors, biochemical, Tocris library, absorbance (AID 1345561; call rule not given here;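 also: 100% = enzyme without compound and 0% = no enzyme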). Conditions: purified IucA enzyme assay, absorbance (OD) read-out; stronger effect = lower value;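 tested at 8 µM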.
Test [14] is described as follows: growth inhibition of DIPG glioma cells, dose response, cell-based, SU-DIPG-XVII, MIPE5.0, CellTiter-Glo, qHTS (AID 1347060; cut-off not given, nearly all actives have AC50 up to about 26 µM;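 also: cells exposed to compound for 48 hours before viability readout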). The following applies: SU-DIPG-XVII viability, CellTiter-Glo ATP luminescence. For orientation: ATP-based viability assays read luminescence as a measure of living cells.
A short description of test [15]: growth inhibition of DIPG glioma cells, dose response, cell-based, SU-DIPG-XIII, MIPE4.0, CellTiter-Glo, qHTS (AID 1347061; cut-off not given, nearly all actives have AC50 up to about 37 µM;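 also: cells exposed to compound for 48 hours before readout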). The following applies: SU-DIPG-XIII viability, CellTiter-Glo ATP luminescence.
Test [16] in a line: growth inhibition of DIPG glioma cells, dose response, cell-based, JHH-DIPG-1, MIPE4.0, CellTiter-Glo, qHTS (AID 1347062; cut-off not given, nearly all actives have AC50 up to about 27 µM). Conditions: JHH-DIPG-1 viability, CellTiter-Glo ATP luminescence.
The nature of test [17]: growth inhibition of DIPG glioma cells, dose response, cell-based, SU-DIPG-IV, MIPE4.0, CellTiter-Glo, qHTS (AID 1347063; cut-off not given, nearly all actives have AC50 up to about 30 µM;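 also: compound exposure lasted 48 hours before the viability readout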). Conditions: SU-DIPG-IV viability, CellTiter-Glo ATP luminescence.
The nature of test [18]: growth inhibition of DIPG glioma cells, dose response, cell-based, SU-DIPG-XIII, MIPE5.0, CellTiter-Glo, qHTS (AID 1347064; cut-off not given, nearly all actives have AC50 up to about 23 µM). Conditions: SU-DIPG-XIII viability, CellTiter-Glo ATP luminescence.
Test [19] in a line: viability loss in pontine glioma line – cell-based, SU-DIPG-XXV, MIPE5.0, CellTiter-Glo, qHTS, dose response (AID 1347065; cut-off not given, nearly all actives have AC50 up to about 26 µM;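 also: cells exposed to compound for 48 hours before ATP readout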). Conditions: CellTiter-Glo ATP luminescence.
Test [20] is described as follows: SU-DIPG-VI glioma cell viability, MIPE4.0 library, CellTiter-Glo luminescence, qHTS (AID 1347066; cut-off not given, nearly all actives have AC50 up to about 30 µM;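 also: cells exposed to compound for 48 hours before readout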). The following applies: CellTiter-Glo ATP luminescence.
Test [21] in a line: sensitizers of A549 cells to miR-34 induction, primary screen, imaging, A549 dox-inducible miR-34, nuclei and caspase counts (AID 1347080;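 active = compounds whose cell count with miR-34 switched on is under 0.7 times the count with it off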). Conditions: A549 miR-34 inducible, Hoechst nuclei count, 48 h.
Test [22] in a line: modifiers of HSF1 nuclear foci, imaging, Selleck Cancer Library (AID 1347162; in the data active = plate-normalised HSF1 focus index below about 0.46). The following applies: human cells, at 10 µM; SSMD: measured here: HSF1 foci SSMD mean; cell count: measured here: cell number; plate-normalised HSF1 focus index: stronger effect = lower value.
The nature of test [23]: viability rescue of complex I mutant cybrids, primary screen, cell-based, galactose medium, ATP luminescence (AID 1645843;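 active = z-score of at least 1.8 in each of two replicates, scored against plate mean and spread of sample wells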;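 also: positive z means more ATP and so rescue of galactose-driven cybrid death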). The following applies: complex I mutant cybrid cells, 72 h, stronger effect = higher value.
Setting [24] is: measured here: epithelial PC-3E GFP cell survival.
[25] abbreviates: measured here: mesenchymal TEM4-18 mCherry cell survival.

On to `CC1(C)C2CC(=O)[C@@]3(C)C4=CC(=O)O[C@@H](C(=O)O)[C@]4(C)CCC3[C@@]2(C)[C@@H](O)C[C@H]1O` (stereo partly specified), for which the red/green cell ratio (normalised) in test [1] is 0.95 (inactive). Besides, the normalised cell number in test [1] (setting [24]) is 1.05; in test [1] (setting [25]) it was 0.99.

In the case of `O=C(O)c1cc(O)c2c(c1)[C@@H]([C@@H]1c3cc(C(=O)O)cc(O)c3C(=O)c3c(O[C@H]4O[C@H](CO)[C@@H](O)[C@H](O)[C@H]4O)cccc31)c1cccc(O[C@H]3O[C@H](CO)[C@@H](O)[C@H](O)[C@H]3O)c1C2=O`, the red/green cell ratio (normalised) in [1] is 0.83 (inactive). The normalised cell number in test [1] (setting [24]) was found to be 1.02; in test [1] (setting [25]) it was 0.84.

Consider `CC(=O)OCC1O[C@@H](OC(C)=O)C(NC(=O)OCc2ccccc2)[C@@H](OC(C)=O)C1OC(C)=O` (stereo partly specified), for which the red/green cell ratio (normalised) in test [1] was 0.94 (inactive). Also, the normalised cell number in [1] (setting [24]) amounted to 1.16; in [1] (setting [25]) it was 1.09.

As to `CC(C)C1=CC2=CCC3[C@](C)(CCC[C@]3(C)C(=O)O)C2CC1` (stereo partly specified), the red/green cell ratio (normalised) in test [1] was 1.12 (inactive). Moreover, the values for the normalised cell number in test [1] (setting [24]) and in [1] (setting [25]) were 0.92 and 1.03, respectively.

`CC(=O)O[C@H]1C(=O)[C@@]2(C)C([C@H](OC(=O)c3ccccc3)[C@]3(O)C[C@H](OC(=O)[C@H](O)[C@@H](NC(=O)c4ccccc4)c4ccccc4)C(C)=C1C3(C)C)[C@]1(OC(C)=O)CO[C@@H]1C[C@@H]2O` (stereo partly specified): the inhibition in [2] is 28.3%; in test [11], -1% (inactive). This compound had a score in test [3] of 1.98. The compound also displayed a rescue above control in test [4] of 5.24. Besides, in test [5], the cytochrome c release ratio was determined as 1.41. The compound also had an inhibition of aggregation in test [6] of 69%. Besides, in test [7], the glutamate uptake change is -2.18%. Further, in [8], the aggregation suppression score was 1.25. Further, the period change in test [9] is 0.575 h (inactive). Moreover, in test [10], the parasite load remaining is 178% (inactive) and 65.8% (inactive). The viability in [10] was 87.4% and 98%. For the same compound, in test [12], the fluorescence ratio (interference) was 0.9 (inactive). Besides, in test [1], the red/green cell ratio (normalised) is 0.49 (inactive). The results for the normalised cell number in test [1] (setting [24]) and in test [1] (setting [25]) were 0.23 and 0.11, respectively. Moreover, in test [13], the remaining activity is 121% (inactive). In addition, the values for the AC50 in test [14] and in [19] were 5.9 nM (active) and 7.42 nM (active), respectively. The compound was called inactive in test [15], in test [16], in test [17], in test [18] and in [20]. The fold change in test [21] (stronger effect = lower value, cell number ratio, induced over uninduced) is 1.16 (inactive) and 1.14 (inactive); in [21] (measured here: relative caspase fold change +Dox/-Dox) it was 0.394 and 2.19. Besides, the cell count in test [21] (measured here: total cells with miR-34 induction, stronger effect = lower value) is 2700 and 2090; in test [21] (measured here: total cells without miR-34 induction), 2330 and 1830; in test [22] it was 6910. The SSMD in test [22] came out at 5.16. Moreover, in test [22], the plate-normalised HSF1 focus index is 1.32 (inactive). In addition, the z-score in test [23] was 0.865 (inactive).

Consider `COc1cc(C(=O)O)cc(C)c1C(=O)CC(C)O` (stereo unspecified), for which, in [1], the red/green cell ratio (normalised) is 0.9 (inactive). Moreover, the results for the normalised cell number in test [1] (setting [24]) and in test [1] (setting [25]) were 1.04 and 0.94, respectively.

In general, inhibition refers to the change of the read-out against control, counted positive when it falls. As usually defined, the viability is the share of living cells, or the viability signal relative to a control. Usually remaining activity stands for the signal under treatment as a percentage of the control signal. What is called AC50 is the concentration at which the activity in the assay is half-maximal.
